3 molecules from ChEMBL document CHEMBL1961873, “Compounds: GSK PKIS; Assays: Nanosyn kinase panel” (2012) can be followed below.

The structures appear in SMILES notation.

As a reminder, the inhibition is the change of the read-out against control, counted positive when it falls.

Experiment [1] concerns the target Tyrosine-protein kinase SYK (Homo sapiens) (UniProt P43405). The following applies: at 1 µM.
The target of experiment [2] is T1, Tyrosine-protein kinase Tec (Homo sapiens) (UniProt P42680).
T1 sequence (whole entry): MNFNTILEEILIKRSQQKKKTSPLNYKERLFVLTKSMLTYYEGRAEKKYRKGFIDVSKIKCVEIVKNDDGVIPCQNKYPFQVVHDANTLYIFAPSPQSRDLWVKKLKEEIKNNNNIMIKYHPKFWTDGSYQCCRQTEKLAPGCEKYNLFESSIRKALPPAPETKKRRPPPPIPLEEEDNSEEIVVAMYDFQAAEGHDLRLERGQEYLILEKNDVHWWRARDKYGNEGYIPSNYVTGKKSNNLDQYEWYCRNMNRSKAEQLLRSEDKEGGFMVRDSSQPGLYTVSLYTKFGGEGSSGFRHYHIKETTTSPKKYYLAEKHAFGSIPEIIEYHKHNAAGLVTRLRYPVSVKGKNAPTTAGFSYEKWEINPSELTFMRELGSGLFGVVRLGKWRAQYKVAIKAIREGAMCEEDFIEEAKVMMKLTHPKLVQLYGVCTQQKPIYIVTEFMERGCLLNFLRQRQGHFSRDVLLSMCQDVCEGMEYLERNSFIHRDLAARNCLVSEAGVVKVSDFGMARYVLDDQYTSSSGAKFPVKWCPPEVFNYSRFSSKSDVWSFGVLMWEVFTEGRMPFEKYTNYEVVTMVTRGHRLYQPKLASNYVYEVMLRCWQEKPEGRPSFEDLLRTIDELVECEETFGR
Particulars: at 0.1 µM.

In experiment [3] the target is T1, Tyrosine-protein kinase Tec (Homo sapiens). Particulars: at 1 µM.
The target in experiment [4] is Angiopoietin-1 receptor (Homo sapiens) (UniProt Q02763). The following applies: at 0.1 µM.
Experiment [5] has the same target. Particulars: at 1 µM.
Experiment [6] addresses T2, Non-receptor tyrosine-protein kinase TNK1 (Homo sapiens) (UniProt Q13470).
T2 sequence (whole entry): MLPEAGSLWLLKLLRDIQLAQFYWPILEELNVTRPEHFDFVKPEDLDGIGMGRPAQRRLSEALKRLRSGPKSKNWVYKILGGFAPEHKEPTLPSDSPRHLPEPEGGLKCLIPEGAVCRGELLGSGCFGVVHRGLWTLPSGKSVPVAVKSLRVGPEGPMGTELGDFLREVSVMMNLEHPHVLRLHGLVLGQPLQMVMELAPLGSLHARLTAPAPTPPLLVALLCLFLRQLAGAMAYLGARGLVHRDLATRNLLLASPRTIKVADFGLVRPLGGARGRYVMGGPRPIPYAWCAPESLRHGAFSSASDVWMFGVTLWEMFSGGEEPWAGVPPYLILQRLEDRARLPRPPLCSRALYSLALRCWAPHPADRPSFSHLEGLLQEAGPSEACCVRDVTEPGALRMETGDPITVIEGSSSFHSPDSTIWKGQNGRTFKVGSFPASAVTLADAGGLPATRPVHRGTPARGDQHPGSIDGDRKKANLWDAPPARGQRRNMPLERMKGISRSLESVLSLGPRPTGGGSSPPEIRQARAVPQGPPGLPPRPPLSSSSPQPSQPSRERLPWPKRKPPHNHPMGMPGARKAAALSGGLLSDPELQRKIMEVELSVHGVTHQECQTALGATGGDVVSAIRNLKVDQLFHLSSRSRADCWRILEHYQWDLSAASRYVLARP
The following applies: at 0.1 µM.

In experiment [7] the target is T2, Non-receptor tyrosine-protein kinase TNK1 (Homo sapiens). The following applies: at 1 µM.
Experiment [8] deals with Activated CDC42 kinase 1 (Homo sapiens) (UniProt Q07912). Particulars: at 0.1 µM.
Experiment [9] shares this target. Particulars: at 1 µM.
Experiment [10] has as its target High affinity nerve growth factor receptor (Homo sapiens) (UniProt P04629). Particulars: at 0.1 µM.
For experiment [11] the target is unchanged. Particulars: at 1 µM.
Experiment [12] concerns the target BDNF/NT-3 growth factors receptor (Homo sapiens) (UniProt Q16620). The following applies: at 0.1 µM.
For experiment [13] the target is unchanged. The following applies: at 1 µM.
Experiment [14] deals with NT-3 growth factor receptor (Homo sapiens) (UniProt Q16288). Particulars: at 0.1 µM.
For experiment [15] the target is unchanged. The following applies: at 1 µM.
The target of experiment [16] is T3, Tyrosine-protein kinase TXK (Homo sapiens) (UniProt P42681).
T3 sequence (whole entry): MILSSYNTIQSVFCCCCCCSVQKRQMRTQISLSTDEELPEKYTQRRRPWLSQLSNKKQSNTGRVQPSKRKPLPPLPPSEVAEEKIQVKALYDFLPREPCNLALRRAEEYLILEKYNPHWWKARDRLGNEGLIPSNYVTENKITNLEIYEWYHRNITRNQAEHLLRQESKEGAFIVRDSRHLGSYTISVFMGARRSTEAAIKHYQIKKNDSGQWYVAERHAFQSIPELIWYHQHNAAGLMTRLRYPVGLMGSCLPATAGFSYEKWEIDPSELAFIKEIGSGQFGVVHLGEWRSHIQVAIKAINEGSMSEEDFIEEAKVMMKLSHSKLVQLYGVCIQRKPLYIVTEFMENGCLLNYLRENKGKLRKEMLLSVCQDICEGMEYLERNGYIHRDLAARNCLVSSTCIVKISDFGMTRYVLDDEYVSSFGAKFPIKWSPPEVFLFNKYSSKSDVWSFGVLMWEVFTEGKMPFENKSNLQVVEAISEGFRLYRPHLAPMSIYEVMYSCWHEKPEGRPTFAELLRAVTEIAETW
Particulars: at 0.1 µM.

In experiment [17] the target is T3, Tyrosine-protein kinase TXK (Homo sapiens). Particulars: at 1 µM.
For experiment [18], the target named is Non-receptor tyrosine-protein kinase TYK2 (Homo sapiens) (UniProt P29597). Particulars: at 0.1 µM.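 Note: each value is a mean of the inhibition readings.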
The target of experiment [19] is T4, Dual specificity protein kinase TTK (Homo sapiens) (UniProt P33981).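 Note: reported figures are mean TTK inhibition at 1 µM.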
T4 sequence (whole entry): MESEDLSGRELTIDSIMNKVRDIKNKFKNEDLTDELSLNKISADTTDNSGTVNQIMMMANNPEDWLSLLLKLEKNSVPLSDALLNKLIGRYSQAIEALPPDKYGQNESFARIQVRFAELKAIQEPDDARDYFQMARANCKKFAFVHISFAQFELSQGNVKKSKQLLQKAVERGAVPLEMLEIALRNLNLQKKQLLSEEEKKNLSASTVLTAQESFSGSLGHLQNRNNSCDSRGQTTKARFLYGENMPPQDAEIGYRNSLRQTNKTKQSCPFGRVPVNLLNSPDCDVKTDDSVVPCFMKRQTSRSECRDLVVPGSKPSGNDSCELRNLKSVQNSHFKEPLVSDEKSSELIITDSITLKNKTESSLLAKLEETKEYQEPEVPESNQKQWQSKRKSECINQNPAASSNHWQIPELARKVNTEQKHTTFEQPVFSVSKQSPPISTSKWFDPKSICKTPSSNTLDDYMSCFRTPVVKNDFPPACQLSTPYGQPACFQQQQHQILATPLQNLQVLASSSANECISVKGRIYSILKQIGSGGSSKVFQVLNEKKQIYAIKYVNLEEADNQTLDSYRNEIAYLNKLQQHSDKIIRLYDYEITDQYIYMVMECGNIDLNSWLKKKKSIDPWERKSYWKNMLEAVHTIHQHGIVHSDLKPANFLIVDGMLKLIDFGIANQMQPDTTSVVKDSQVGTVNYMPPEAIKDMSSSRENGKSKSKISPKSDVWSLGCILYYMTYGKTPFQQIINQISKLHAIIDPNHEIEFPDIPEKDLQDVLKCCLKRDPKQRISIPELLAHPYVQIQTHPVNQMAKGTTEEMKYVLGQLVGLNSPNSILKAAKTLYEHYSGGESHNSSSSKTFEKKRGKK
Particulars: at 1 µM.

The target in experiment [20] is T5, Aurora kinase A (Homo sapiens) (UniProt O14965).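 Note: each reported value is a mean percent inhibition of Aurora-A.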
T5 sequence (whole entry): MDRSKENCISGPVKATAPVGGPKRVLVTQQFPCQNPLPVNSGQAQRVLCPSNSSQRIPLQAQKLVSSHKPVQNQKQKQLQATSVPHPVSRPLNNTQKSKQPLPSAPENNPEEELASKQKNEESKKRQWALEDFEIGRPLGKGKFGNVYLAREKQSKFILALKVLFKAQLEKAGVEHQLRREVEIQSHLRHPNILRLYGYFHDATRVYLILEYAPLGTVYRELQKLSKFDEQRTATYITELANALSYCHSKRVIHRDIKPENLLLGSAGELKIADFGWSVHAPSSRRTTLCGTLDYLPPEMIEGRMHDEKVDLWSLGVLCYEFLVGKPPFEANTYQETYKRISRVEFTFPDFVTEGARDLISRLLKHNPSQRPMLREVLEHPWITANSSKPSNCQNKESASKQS
The following applies: at 0.1 µM.

Sequence of Non-receptor tyrosine-protein kinase TYK2 (Homo sapiens) (P29597 whole entry): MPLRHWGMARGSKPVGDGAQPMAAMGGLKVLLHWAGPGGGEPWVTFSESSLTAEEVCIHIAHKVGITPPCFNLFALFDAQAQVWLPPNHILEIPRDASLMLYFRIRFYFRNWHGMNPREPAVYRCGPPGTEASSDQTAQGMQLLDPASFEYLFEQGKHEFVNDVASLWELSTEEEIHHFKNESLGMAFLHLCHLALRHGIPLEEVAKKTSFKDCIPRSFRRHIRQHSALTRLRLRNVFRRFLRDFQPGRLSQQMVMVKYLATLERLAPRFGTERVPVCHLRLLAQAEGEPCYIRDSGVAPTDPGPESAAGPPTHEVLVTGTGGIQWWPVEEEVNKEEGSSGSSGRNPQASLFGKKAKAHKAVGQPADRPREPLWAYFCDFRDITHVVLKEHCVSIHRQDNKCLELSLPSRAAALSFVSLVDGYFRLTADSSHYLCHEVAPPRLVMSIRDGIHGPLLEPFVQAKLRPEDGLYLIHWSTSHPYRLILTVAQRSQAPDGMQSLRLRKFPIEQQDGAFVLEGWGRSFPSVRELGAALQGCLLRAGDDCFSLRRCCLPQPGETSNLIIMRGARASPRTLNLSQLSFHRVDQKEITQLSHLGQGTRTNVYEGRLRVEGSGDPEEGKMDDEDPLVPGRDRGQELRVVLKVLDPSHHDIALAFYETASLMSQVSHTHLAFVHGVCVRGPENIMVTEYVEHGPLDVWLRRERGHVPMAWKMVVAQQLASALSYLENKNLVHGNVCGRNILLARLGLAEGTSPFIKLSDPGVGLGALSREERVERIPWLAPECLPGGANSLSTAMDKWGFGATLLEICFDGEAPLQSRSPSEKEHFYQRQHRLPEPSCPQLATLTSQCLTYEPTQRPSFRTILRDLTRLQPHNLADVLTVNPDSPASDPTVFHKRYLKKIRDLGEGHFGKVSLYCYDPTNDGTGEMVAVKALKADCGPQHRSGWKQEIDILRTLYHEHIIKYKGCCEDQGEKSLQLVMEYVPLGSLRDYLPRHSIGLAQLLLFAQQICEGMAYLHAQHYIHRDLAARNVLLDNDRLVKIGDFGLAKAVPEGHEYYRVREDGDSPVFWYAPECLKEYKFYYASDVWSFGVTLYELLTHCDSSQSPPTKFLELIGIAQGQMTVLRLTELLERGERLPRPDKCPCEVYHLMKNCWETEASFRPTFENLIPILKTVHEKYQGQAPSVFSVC
Sequence of NT-3 growth factor receptor (Homo sapiens) (Q16288 32-839 limits assumed): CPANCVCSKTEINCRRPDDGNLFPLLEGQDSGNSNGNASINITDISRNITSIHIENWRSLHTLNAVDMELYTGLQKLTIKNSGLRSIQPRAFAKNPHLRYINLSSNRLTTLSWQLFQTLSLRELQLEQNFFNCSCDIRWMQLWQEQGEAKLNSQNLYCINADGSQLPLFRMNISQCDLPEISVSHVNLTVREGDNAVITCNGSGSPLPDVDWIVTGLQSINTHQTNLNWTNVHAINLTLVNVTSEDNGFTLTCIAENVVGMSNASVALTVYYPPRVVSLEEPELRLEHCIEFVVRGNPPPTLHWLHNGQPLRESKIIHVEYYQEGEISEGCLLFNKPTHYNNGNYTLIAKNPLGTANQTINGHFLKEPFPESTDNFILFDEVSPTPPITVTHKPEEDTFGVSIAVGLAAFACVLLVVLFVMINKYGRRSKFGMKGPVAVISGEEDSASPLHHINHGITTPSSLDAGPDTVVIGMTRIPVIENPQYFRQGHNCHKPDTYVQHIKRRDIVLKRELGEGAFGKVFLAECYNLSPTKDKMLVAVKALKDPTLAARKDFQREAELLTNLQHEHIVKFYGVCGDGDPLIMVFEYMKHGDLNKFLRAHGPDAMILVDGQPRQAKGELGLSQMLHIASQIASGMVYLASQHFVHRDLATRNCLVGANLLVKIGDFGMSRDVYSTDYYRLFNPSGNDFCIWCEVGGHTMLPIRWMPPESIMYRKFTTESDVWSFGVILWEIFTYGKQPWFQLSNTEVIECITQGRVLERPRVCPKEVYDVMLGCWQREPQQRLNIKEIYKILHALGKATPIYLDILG
Sequence of BDNF/NT-3 growth factors receptor (Homo sapiens) (Q16620 32-822 limits assumed): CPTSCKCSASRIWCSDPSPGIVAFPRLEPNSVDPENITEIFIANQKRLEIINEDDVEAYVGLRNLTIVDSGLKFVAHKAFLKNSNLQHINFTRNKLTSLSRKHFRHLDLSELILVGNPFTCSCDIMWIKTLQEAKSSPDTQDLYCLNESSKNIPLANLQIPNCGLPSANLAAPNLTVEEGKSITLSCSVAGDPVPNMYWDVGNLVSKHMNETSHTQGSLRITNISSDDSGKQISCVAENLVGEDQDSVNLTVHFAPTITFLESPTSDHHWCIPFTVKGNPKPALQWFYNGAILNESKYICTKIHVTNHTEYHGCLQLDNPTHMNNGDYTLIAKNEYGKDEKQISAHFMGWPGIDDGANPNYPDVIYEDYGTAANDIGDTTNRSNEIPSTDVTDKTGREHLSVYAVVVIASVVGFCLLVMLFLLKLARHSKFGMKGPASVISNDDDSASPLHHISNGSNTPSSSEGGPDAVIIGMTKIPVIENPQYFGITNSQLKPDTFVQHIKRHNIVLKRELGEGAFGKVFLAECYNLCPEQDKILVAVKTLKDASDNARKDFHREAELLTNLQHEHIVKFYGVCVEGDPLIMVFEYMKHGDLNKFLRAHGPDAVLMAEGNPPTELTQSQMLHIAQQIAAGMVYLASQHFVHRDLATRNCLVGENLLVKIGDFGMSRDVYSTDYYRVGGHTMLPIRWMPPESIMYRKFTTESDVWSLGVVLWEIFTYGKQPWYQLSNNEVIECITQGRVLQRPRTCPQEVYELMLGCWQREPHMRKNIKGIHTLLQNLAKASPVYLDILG
Sequence of High affinity nerve growth factor receptor (Homo sapiens) (P04629 33-796 limits assumed): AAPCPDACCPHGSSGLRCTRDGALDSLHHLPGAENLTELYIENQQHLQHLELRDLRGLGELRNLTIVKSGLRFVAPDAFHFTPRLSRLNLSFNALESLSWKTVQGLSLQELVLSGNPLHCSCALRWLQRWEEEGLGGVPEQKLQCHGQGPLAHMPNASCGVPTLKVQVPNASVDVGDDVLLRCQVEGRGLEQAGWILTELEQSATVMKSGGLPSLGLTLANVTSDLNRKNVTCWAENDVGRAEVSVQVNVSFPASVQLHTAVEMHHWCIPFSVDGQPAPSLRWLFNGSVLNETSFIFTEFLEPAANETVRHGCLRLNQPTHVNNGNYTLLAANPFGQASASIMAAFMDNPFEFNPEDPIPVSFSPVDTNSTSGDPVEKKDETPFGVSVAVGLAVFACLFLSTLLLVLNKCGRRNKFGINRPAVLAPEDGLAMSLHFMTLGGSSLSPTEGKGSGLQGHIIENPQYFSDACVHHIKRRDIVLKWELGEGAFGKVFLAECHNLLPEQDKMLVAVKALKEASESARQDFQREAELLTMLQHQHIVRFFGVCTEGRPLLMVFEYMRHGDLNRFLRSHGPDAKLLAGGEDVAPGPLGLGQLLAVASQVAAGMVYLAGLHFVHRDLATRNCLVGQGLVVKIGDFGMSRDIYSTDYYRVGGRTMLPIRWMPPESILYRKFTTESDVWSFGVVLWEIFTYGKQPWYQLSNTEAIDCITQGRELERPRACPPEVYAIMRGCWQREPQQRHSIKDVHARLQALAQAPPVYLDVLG
Sequence of Activated CDC42 kinase 1 (Homo sapiens) (Q07912 whole entry, looked up): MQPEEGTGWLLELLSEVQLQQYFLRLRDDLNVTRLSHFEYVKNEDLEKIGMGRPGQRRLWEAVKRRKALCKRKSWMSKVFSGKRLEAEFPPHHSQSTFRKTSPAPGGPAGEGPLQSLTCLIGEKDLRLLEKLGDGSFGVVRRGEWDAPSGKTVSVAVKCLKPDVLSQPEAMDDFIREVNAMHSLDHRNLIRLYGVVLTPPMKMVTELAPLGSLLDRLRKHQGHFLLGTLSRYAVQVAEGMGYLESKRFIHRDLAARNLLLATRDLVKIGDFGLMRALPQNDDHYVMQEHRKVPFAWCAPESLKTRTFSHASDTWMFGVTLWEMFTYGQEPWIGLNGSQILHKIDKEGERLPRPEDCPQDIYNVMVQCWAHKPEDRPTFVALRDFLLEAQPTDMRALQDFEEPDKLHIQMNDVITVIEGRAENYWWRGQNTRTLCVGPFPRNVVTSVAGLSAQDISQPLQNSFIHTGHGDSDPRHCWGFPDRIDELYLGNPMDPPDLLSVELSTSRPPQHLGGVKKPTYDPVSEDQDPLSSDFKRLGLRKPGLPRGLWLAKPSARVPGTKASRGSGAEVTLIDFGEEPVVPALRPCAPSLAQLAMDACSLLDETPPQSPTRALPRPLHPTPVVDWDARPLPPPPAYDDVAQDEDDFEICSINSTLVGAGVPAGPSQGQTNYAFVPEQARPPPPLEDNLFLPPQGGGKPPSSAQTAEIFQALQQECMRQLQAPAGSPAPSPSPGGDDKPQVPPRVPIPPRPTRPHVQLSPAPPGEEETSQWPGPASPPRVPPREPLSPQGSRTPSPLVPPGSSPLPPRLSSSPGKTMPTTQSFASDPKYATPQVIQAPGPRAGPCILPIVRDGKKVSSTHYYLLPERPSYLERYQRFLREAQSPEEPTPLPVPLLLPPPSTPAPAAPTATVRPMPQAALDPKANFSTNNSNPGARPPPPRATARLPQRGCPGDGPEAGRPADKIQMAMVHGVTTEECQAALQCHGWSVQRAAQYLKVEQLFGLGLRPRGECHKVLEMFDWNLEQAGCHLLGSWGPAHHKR

Turning to `CCn1c(-c2nonc2N)nc2cnc(Oc3cccc(NC(=O)c4ccc(OCCN5CCOCC5)cc4)c3)cc21`, the inhibition in [1] was 1.88%; in experiment [2], 3.35%; in experiment [3], 5.81%; in experiment [4], 3.75%; in experiment [5], 6.59%; in experiment [6] it was 0.95%. Also, the inhibition is 5.9% in experiment [7]; -0.31% in [8]; -0.19% in [9]; 4.32% in experiment [10]; -0.09% in experiment [11]; 3.18% in experiment [12]. Also, the inhibition in experiment [13] is 0.84%; in experiment [14], 2.85%; in experiment [15], 2.49%; in [16] it was 5.3%; in experiment [17], 5.82%; in experiment [18] it was -1.13%. In addition, the inhibition in experiment [19] turned out to be 10.2%; in experiment [20], 6.07%.

For the molecule `Nc1nc(-c2ccc3c(c2)C(=Cc2cc(Br)c(O)c(Br)c2)C(=O)N3)cs1`, the inhibition was 0.99% in experiment [1]; -1.8% in [2]; -1% in experiment [3]; -0.24% in experiment [4]; 3.72% in experiment [5]; 0.05% in experiment [6]. Besides, the inhibition was 37.1% in experiment [7]; -1.13% in experiment [8]; -0.19% in [9]; 1.01% in [10]; 2.45% in experiment [11]; 1.16% in [12]. Also, the inhibition in [13] is 9.18%; in experiment [14], 2.62%; in experiment [15] it was 16.6%; in experiment [16] it was -0.27%; in [17], 0.27%; in experiment [18] it was 1.72%. For the same molecule, the inhibition in [19] was -0.27%; in experiment [20] it was -1.16%.

With `O=C1NC(=O)C(c2ccc(Cl)cc2)=C1Nc1ccc(Cl)c(C(=O)O)c1`, the inhibition in [1] was -0.32%; in experiment [2] it was -1.66%; in experiment [3] it was -1.1%; in experiment [4], -0.19%; in experiment [5], 3.01%; in experiment [6] it was -3.22%. Further, the inhibition is 0.53% in experiment [7]; -0.36% in [8]; -0.48% in experiment [9]; 0.44% in experiment [10]; 0.46% in [11]; 1.23% in [12]. The inhibition was 0.65% in experiment [13]; -1.8% in experiment [14]; -0.55% in [15]; -0.87% in experiment [16]; 1.12% in [17]; 0.04% in experiment [18]. The results for the inhibition in experiment [19] and in [20] were -3.54% and -3.12%, respectively.
